# Assays:
# Type in all cases: functional
# Plasmodium falciparum [1] = experiment: GSK_TCMDC: Inhibition of Plasmodium falciparum 3D7 in whole red blood cells, using parasite LDH activity as an index of growth. Test compounds present at 2uM
# Plasmodium falciparum [2] = experiment: GSK_TCMDC: Inhibition of Plasmodium falciparum Dd2 in whole red blood cells, using parasite LDH activity as an index of growth. Test compounds present at 2uM
# HepG2 = experiment: GSK_TCMDC: Percent inhibition of human HepG2 cell line. Test compounds present at 10uM.
smiles,measurement,setting,value
COc1ccc2nccc([C@@H](O)CN3CCC(NCc4cc5c(F)ccc(F)c5[nH]4)CC3)c2c1.O=C(O)C(=O)O,Inhibition,Plasmodium falciparum [1],100%
same,Inhibition,Plasmodium falciparum [2],67%
same,Inhibition,HepG2,29%
CC(=O)Nc1ccc(CN2CCc3ccc(NS(=O)(=O)c4cccc(OCc5ccc(Cl)cc5)c4)cc3CC2)s1,Inhibition,Plasmodium falciparum [1],93%
same,Inhibition,Plasmodium falciparum [2],7%
same,Inhibition,HepG2,23%
CCn1c(-c2nonc2N)nc2c(-c3cccc(NC(=O)Nc4cccc(Cl)c4)c3)ncc(OCCCN)c21.O=C(O)C(F)(F)F,Inhibition,Plasmodium falciparum [1],91%
same,Inhibition,Plasmodium falciparum [2],78%
same,Inhibition,HepG2,9%
CC(C)c1ccc(CN2CCC(CNC(=O)c3cc(-c4cccc(F)c4)cs3)C2)cc1.O=C(O)C(F)(F)F (stereo not drawn),Inhibition,Plasmodium falciparum [1],100%
same,Inhibition,Plasmodium falciparum [2],46%
same,Inhibition,HepG2,59%
CC(C)c1ccc(NC(=O)NC2CCN(CCCCCN(C)C(=O)/C=C/c3ccc(Cl)c(Cl)c3)C2)cc1 (stereo not drawn),Inhibition,Plasmodium falciparum [1],99%
same,Inhibition,Plasmodium falciparum [2],3%
same,Inhibition,HepG2,28%
COc1ccc2nccc([C@@H](O)CN3CCC(NC(=O)c4cc5c(F)cc(F)cc5[nH]4)CC3)c2n1,Inhibition,Plasmodium falciparum [1],100%
same,Inhibition,Plasmodium falciparum [2],74%
same,Inhibition,HepG2,32%
Cc1nn(CC(O)Cn2c3ccc(Br)cc3c3cc(Br)ccc32)c(C)c1Br (stereo not drawn),Inhibition,Plasmodium falciparum [1],98%
same,Inhibition,Plasmodium falciparum [2],81%
same,Inhibition,HepG2,4%
Cl.O=C(c1ccc(-c2ccc(Cl)cc2)o1)N1CCc2cc3nccc(N4CCN5CCC[C@H]5C4)c3cc21,Inhibition,Plasmodium falciparum [1],100%
same,Inhibition,Plasmodium falciparum [2],86%
same,Inhibition,HepG2,1%
Cl.Clc1cnc2ccc3c(c2c1CCN1CCC(NCc2cc4c(cn2)OCCO4)CC1)OCCO3,Inhibition,Plasmodium falciparum [1],92%
same,Inhibition,Plasmodium falciparum [2],18%
same,Inhibition,HepG2,3%
O=C(Nc1cccc(C(F)(F)F)c1)c1cccc(S(=O)(=O)NCC2CCCN2CC2CCCCC2)c1.O=C(O)C(F)(F)F (stereo not drawn),Inhibition,Plasmodium falciparum [1],97%
same,Inhibition,Plasmodium falciparum [2],2%
same,Inhibition,HepG2,6%
O=C(NC(CCCN1CCC(c2ccccc2)CC1)c1ccc(Cl)c(Cl)c1)c1cc(C(F)(F)F)cc(C(F)(F)F)c1 (stereo not drawn),Inhibition,Plasmodium falciparum [1],92%
same,Inhibition,Plasmodium falciparum [2],87%
same,Inhibition,HepG2,33%
O=C(NC1CCCCC1)N(Cc1ccccc1-c1ccc(CNCCc2ccccc2)cc1)C1CCN(Cc2ccccc2)CC1.O=C(O)C(F)(F)F,Inhibition,Plasmodium falciparum [1],90%
same,Inhibition,Plasmodium falciparum [2],92%
same,Inhibition,HepG2,96%
CCCNCc1ccc(-c2ccc(CNC3Cc4ccccc4C3)cc2)nc1.O=C(O)C(F)(F)F,Inhibition,Plasmodium falciparum [1],97%
same,Inhibition,Plasmodium falciparum [2],32%
same,Inhibition,HepG2,23%
COCC(C)n1c(SCC(=O)Nc2cc(C(F)(F)F)ccc2Cl)nc2ccccc2c1=O (stereo not drawn),Inhibition,Plasmodium falciparum [1],97%
same,Inhibition,Plasmodium falciparum [2],96%
same,Inhibition,HepG2,3%
CCOC(=O)c1cnc2cc(N3CCCC3)c(Cl)cc2c1OCC,Inhibition,Plasmodium falciparum [1],97%
same,Inhibition,Plasmodium falciparum [2],97%
same,Inhibition,HepG2,0%
C#CCN(Cc1cc2c(=O)[nH]c(N)nc2cc1C)c1ccc(C(=O)N[C@@H](CCC(=O)O)C(=O)O)cc1,Inhibition,Plasmodium falciparum [1],92%
same,Inhibition,Plasmodium falciparum [2],74%
same,Inhibition,HepG2,28%
Cc1nc(C)c(-c2ccc(Br)cc2)c(O)c1Br,Inhibition,Plasmodium falciparum [1],98%
same,Inhibition,Plasmodium falciparum [2],95%
same,Inhibition,HepG2,9%
CCc1ccc(-c2cnc(N)c3cc(-c4ccnc(N)n4)ccc23)cc1,Inhibition,Plasmodium falciparum [1],92%
same,Inhibition,Plasmodium falciparum [2],70%
same,Inhibition,HepG2,37%
O=C(Nc1ccc(Cl)cc1)c1ccc(CN2CCCN(Cc3ccccc3)CC2)cc1.O=C(O)C(F)(F)F,Inhibition,Plasmodium falciparum [1],96%
same,Inhibition,Plasmodium falciparum [2],2%
same,Inhibition,HepG2,46%
CN1CCCN(Cc2cccc(-c3cccc(NC(=O)c4ccc(C#N)cc4)c3)c2)CC1.O=C(O)C(F)(F)F,Inhibition,Plasmodium falciparum [1],89%
same,Inhibition,Plasmodium falciparum [2],4%
same,Inhibition,HepG2,7%
COc1ccc2nc(N3CCNCC3)nc(NCCCc3ccccc3)c2c1.Cl,Inhibition,Plasmodium falciparum [1],100%
same,Inhibition,Plasmodium falciparum [2],43%
same,Inhibition,HepG2,31%
O=C(Nc1cccc(Cl)c1Cl)N[C@H]1CCN(CCCCCNC(=O)C2CC2c2ccc(Cl)c(Cl)c2)C1 (stereo partly drawn),Inhibition,Plasmodium falciparum [1],87%
same,Inhibition,Plasmodium falciparum [2],0%
same,Inhibition,HepG2,40%
CCOc1ccc(-c2nc(NC(=O)COc3ccc(OC)cc3)sc2C)cc1,Inhibition,Plasmodium falciparum [1],99%
same,Inhibition,Plasmodium falciparum [2],87%
same,Inhibition,HepG2,0%
c1ccc(OCCOc2ccc(Nc3ccnc4cc5ccccc5cc34)cc2)cc1,Inhibition,Plasmodium falciparum [1],100%
same,Inhibition,Plasmodium falciparum [2],96%
same,Inhibition,HepG2,44%
O=C(O)C(F)(F)F.c1ccc(C2CCN(Cc3ccc(-c4c[nH]c5nc(NC6CCCC6)ncc45)cc3)CC2)cc1,Inhibition,Plasmodium falciparum [1],82%
same,Inhibition,Plasmodium falciparum [2],9%
same,Inhibition,HepG2,39%
CNC(=O)c1cnc(Nc2ccc(N3CCOCC3)cc2)nc1Nc1cccc(OC)c1.O=C(O)C(F)(F)F,Inhibition,Plasmodium falciparum [1],96%
same,Inhibition,Plasmodium falciparum [2],41%
same,Inhibition,HepG2,2%

# Reference: ChEMBL document CHEMBL1157539, “Thousands of chemical starting points for antimalarial lead identification” (Nature, 2010)
